# FBW7 activator: activators of human E3 ligase FBW7 | Q969H0 | AlphaScreen FBW7–phospho-cyclin E peptide binding, activator screen | normalized activity (activation), % at 26.1 µM | 650,000 tested, 0.13% active; in the data active means normalized activity above about 1.9%;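 further: purified mutant Fbw7 with reduced substrate affinity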
# GPR151 activ: activates the human receptor GPR151; PathHunter beta-arrestin GPR151 cells, luminescence; Q8TDV0; 650,000 tested, 1% active; AID 1508602; activation, % at 11.2 µM; in the data active means activation above about 4.9%;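 further: 0% = median of compound wells and 100% = cells with positive control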
# MITF inh: blocks human microphthalmia-associated transcription factor; O75030; AlphaScreen MITF homodimerization, bead proximity signal; inhibition, % at 2.6 µM; 650,000 tested, 0.91% active; in the data active means inhibition above about 50%;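 further: 0% = vehicle wells with protein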
# Target sequence (O75030 whole entry, looked up): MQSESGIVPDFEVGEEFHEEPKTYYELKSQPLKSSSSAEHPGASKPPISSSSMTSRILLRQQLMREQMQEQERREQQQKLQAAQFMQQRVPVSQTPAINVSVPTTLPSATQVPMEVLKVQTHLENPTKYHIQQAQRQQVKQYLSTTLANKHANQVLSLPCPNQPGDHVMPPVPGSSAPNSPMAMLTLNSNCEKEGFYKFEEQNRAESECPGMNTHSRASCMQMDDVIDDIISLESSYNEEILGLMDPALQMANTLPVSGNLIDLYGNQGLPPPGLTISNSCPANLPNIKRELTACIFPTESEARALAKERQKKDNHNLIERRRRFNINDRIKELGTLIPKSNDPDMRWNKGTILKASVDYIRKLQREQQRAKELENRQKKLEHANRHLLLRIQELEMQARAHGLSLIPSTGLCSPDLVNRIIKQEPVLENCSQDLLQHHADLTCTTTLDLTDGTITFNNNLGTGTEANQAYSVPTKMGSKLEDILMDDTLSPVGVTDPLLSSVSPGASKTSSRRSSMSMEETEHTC
# TEAD-YAP inh: TEAD-YAP interaction inhibition. AID 1259422. inhibition, % at 9.12 µM. 640,000 tested, 1.4% active. HEK-TIYL cells, TEAD-Gal4/YAP UAS-luciferase luminescence; in the data active means inhibition above about 32%;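 further: 0% = median of test compound wells and 100% = reference inhibitor wells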
# MITF confirm: confirmation of human MITF inhibitors; shares compounds with MITF inh; AlphaScreen MITF homodimerization, biotin/His-MITF beads; inhibition, % at 2.6 µM; 4,700 tested, 16% active;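 active means inhibition above a cutoff derived from the DMSO control wells, cut at about 28% in these data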;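 further: 0% = MITF dimer wells with DMSO only; inhibitors lower the bead chemiluminescence by keeping MITF from dimerizing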
# AS interf ctr: AlphaScreen optical interference, counter-screen; LysRS AlphaScreen counterscreen, signal interference, triplicate; inhibition, % at 2.6 µM; 4,700 tested, 7.6% active; shares compounds with MITF inh;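 active means inhibition above a cutoff derived from the DMSO control wells, cut at about 30% in these data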
# Active calls of the source: *; . = no result given. An excerpt weighted towards active compounds, which were near 3.5% of everything screened.
SMILES,FBW7 activator,GPR151 activ,MITF inh,TEAD-YAP inh,MITF confirm,AS interf ctr
O=C(CNCCc1ccccc1)Nc1ccccc1N1CCOCC1,0.1,-0.4,51.1*,-10.6,6.3,12.2
CCn1c2ccccc2c2nnc(NCc3ccc(OC)cc3)nc21,0.1,-1.1,5.9,3.4,.,.
O=C(c1cc(Cl)ccc1Cl)N1CCN(c2ccc([N+](=O)[O-])cc2)CC1,0.1,-1.3,7.2,6.6,.,.
COc1cc(Nc2nc(SCC(=O)N3CCN(c4ccccc4)CC3)nc3ccccc23)cc(OC)c1,-0.1,-0.2,-7.2,14.7,.,.
O=C1c2cccnc2C(=O)N1c1ccccc1F,-0.4,0.8,56.8*,0.5,18.6,30.9*
CC1Cc2ccccc2N1C(=O)CNCC(c1ccccc1)N(C)C (configuration not stated),-0.7,-0.3,66.8*,-3.1,16.0,25.1
CCc1ccc(CN2CCN(Cc3ccc4ccccc4c3)CC2)cc1,-0.2,-0.6,64.0*,-2.0,-0.4,0.8
CCN(CC)C(=O)N1CCN(S(=O)(=O)c2cccc([N+](=O)[O-])c2)CC1,-0.1,1.3,1.7,1.2,.,.
Cc1ccc(NC(=O)C(=O)NCC2CCCN2S(=O)(=O)c2cccs2)cc1C (configuration not stated),0.3,0.8,-9.1,-5.3,.,.
C=CCNCCOCCOc1ccc(C)cc1Br,0.1,-0.3,59.9*,-19.7,8.6,12.3
OCCNc1ccnc(Nc2nccc3ccccc23)n1,0.0,-0.4,70.7*,-7.6,4.6,37.2*
O=C(O)c1cc(-c2ccco2)nc2ccc(Br)cc12,-0.3,-0.4,58.0*,-6.8,19.8,17.8
COc1cc(CN2CCN(C/C=C/c3ccccc3)CC2)cc(OC)c1OC,0.2,-1.3,67.2*,-5.3,1.6,12.6
COCCNCCCOc1ccc(C(C)(C)c2ccccc2)cc1,0.2,-1.1,84.9*,10.2,1.9,7.2
COc1ccccc1CNCc1cc(Br)ccc1OC,-0.3,-1.0,69.7*,-2.3,-10.6,-4.7
CCOc1cccc(C2CC(c3ccc(OC)cc3)=NC(c3ccccc3F)N2)c1O (configuration not stated),0.3,-0.8,1.1,-24.9,.,.
CCOC(=O)c1ccccc1NC(=O)CN(c1ccccc1OCC)S(C)(=O)=O,0.0,1.0,-8.3,-10.7,.,.
CNC(=O)c1ccccc1Nc1cc(Nc2ncccn2)ncc1C(F)(F)F,0.1,-0.8,20.9,23.8,.,.
O=C(CNCCCN1CCOCC1)Nc1ccccc1N1CCOCC1,-0.1,-0.5,84.2*,-2.2,-7.8,-6.7
Cc1ccc(NC(=S)N(Cc2ccc(Br)cc2)Cc2ccc(C(=O)O)cc2)cc1Cl,-0.1,-0.1,-5.0,-1.6,.,.
Cc1ccc(Cn2nnc3c(=O)[nH]c(C4CCN(C(=O)c5ccco5)CC4)nc32)cc1,0.2,0.9,24.5,6.5,.,.
Cc1cc(NC(=O)C(C)NCCCN(C)C)no1 (configuration not stated),-0.1,0.7,63.4*,-1.3,1.7,12.3
C1=CCC(CN2CCN(C3CCCCC3)CC2)CC1 (configuration not stated),0.1,-0.2,51.4*,-1.0,11.9,16.1
CCC(C)N1CCN(CC2CC3C=CC2C3)CC1 (configuration not stated),0.1,0.3,72.8*,-7.6,-3.2,0.9
C=CCNCCOc1ccc(Br)cc1Cl,-0.1,-0.4,55.6*,0.7,6.5,3.5
SMILES,FBW7 activator,GPR151 activ,MITF inh,TEAD-YAP inh,MITF confirm,AS interf ctr
COc1ccc(N2CC(C(=O)NC(C)C)CC2=O)cc1 (configuration not stated),-0.1,-1.2,-5.1,0.4,.,.
O=C(CNCc1ccccc1Cl)Nc1ccccc1N1CCOCC1,-0.1,-0.2,62.0*,-2.1,13.5,8.9
CN(Cc1ccccc1)C1CCN(Cc2cccnc2)CC1,0.0,2.9,72.4*,-7.1,-3.0,-1.3
O=C(NCCc1nnc2n1CCN(Cc1cccc(F)c1F)CC2)C1CCC1,0.1,2.0,2.6,-1.3,.,.
O=C1C2CCCN2C(c2cccc(F)c2)N1c1ccc(F)cc1 (configuration not stated),-0.1,0.9,-8.5,0.4,.,.
COc1ccccc1CN1C(=O)CN(C2CCCCC2)C(=O)C1c1ccccc1C (configuration not stated),-0.1,0.1,-0.7,5.1,.,.
CCCN1CCN(C(=O)c2nn(-c3cc(OC)cc(OC)c3)c(=O)c3ccccc23)CC1,0.0,-1.4,65.5*,14.5,-8.7,-2.9

# Compound activity as filed in PubChem.
